In all, about 16,000 sequences were measured (“rpm ratio (pull-down/input)”: median about 0.5, highest 2% from about 5.5 on). Only a selection was taken, and the highest values are over-represented in it overall.

For the assay, the target named is T1, MBP-FoxP3dN (Mus musculus, UniProt Q99JB6 188-423).
T1 sequence: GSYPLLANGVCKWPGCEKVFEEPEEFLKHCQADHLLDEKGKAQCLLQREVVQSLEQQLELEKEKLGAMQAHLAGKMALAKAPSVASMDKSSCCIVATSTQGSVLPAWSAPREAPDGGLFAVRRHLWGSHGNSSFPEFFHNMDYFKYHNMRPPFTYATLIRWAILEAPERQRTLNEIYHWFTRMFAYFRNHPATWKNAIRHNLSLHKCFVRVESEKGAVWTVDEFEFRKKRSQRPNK
Nature of the assay: PD-seq (MBP pull-down with sequencing); 20 mM Tris-HCl pH 7.5, 100 mM NaCl, 1.5 mM MgCl2, 0.4 uM protein, 0.1 uM dsDNA library, 30 min, room temperature, amylose pull-down; high values mean tight binding. The conditions noted are these: protein: recombinant; tags: His6-MBP; chain copies: 2; dsDNA, one strand shown. In outline: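 In Tris pH 7.5 buffer with NaCl and MgCl2, 0.4 µM His6-MBP-tagged mouse FoxP3 or FoxP1 fragment lacking the N-terminus, from E. coli, met 0.1 µM Klenow-filled double-stranded degenerate DNA library for 30 min at room temperature. Three washes on amylose resin followed capture of the complexes, then proteinase K release of DNA, PCR barcoding and Illumina sequencing. Binding is taken as pooled-replicate reads-per-million enrichment of pull-down relative to input.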
Take “GATGATTGTTCTCCCAGCTGATGAATTTTATTATTCGAGTAAACAAATTTTCCTAATCTTTCTGTTCAAGCGCCATCTAC”: the binding signal was 5.53 RPM ratio (pull-down/input). Next, “GATGATTGTTCTCCCAGCTGATGAATTTAGTTGCTCGAGTAAACAAATTTTCCTAATCTTTCTGTTCAAGCGCCATCTAC”: 2.92 RPM ratio (pull-down/input); “GATGATTGTTCTCCCAGCTGATGAATTGTGTCCCTCGAGTAAACAAATTTTCCTAATCTTTCTGTTCAAGCGCCATCTAC”: 2.1 RPM ratio (pull-down/input). Next, “GATGATTGTTCTCCCAGCTGATGAATTCTAGACCTCGAGTAAACAAATTTTCCTAATCTTTCTGTTCAAGCGCCATCTAC”: 0.236 RPM ratio (pull-down/input). For “GATGATTGTTCTCCCAGCTGATGAATTATTGTTTTCGAGTAAACAAATTTTCCTAATCTTTCTGTTCAAGCGCCATCTAC”, the binding signal was 3.7 RPM ratio (pull-down/input). On to “GATGATTGTTCTCCCAGCTGATGAATTTTTGGTGTCGAGTAAACAAATTTTCCTAATCTTTCTGTTCAAGCGCCATCTAC”, for which the binding signal is 0.396 RPM ratio (pull-down/input). Next, “GATGATTGTTCTCCCAGCTGATGAATTATGCATTTCGAGTAAACAAATTTTCCTAATCTTTCTGTTCAAGCGCCATCTAC”: 7.25 RPM ratio (pull-down/input). The result for “GATGATTGTTCTCCCAGCTGATGAATTTTGCCACTCGAGTAAACAAATTTTCCTAATCTTTCTGTTCAAGCGCCATCTAC” reads 5.96 RPM ratio (pull-down/input); that for “GATGATTGTTCTCCCAGCTGATGAATTTCTTTTGTCGAGTAAACAAATTTTCCTAATCTTTCTGTTCAAGCGCCATCTAC”, 1.65 RPM ratio (pull-down/input). Next, “GATGATTGTTCTCCCAGCTGATGAATTTTGTTGGTCGAGTAAACAAATTTTCCTAATCTTTCTGTTCAAGCGCCATCTAC”: 7.07 RPM ratio (pull-down/input); “GATGATTGTTCTCCCAGCTGATGAATTTTGCCCTTCGAGTAAACAAATTTTCCTAATCTTTCTGTTCAAGCGCCATCTAC”: 1.57 RPM ratio (pull-down/input); “GATGATTGTTCTCCCAGCTGATGAATTCGTTTTGTCGAGTAAACAAATTTTCCTAATCTTTCTGTTCAAGCGCCATCTAC”: 3.54 RPM ratio (pull-down/input). Take “GATGATTGTTCTCCCAGCTGATGAATTTTATGTCTCGAGTAAACAAATTTTCCTAATCTTTCTGTTCAAGCGCCATCTAC”: the binding signal is 1.12 RPM ratio (pull-down/input). As to “GATGATTGTTCTCCCAGCTGATGAATTCGTTAGTTCGAGTAAACAAATTTTCCTAATCTTTCTGTTCAAGCGCCATCTAC”, the binding signal was 2.91 RPM ratio (pull-down/input). Next, “GATGATTGTTCTCCCAGCTGATGAATTCTGTATTTCGAGTAAACAAATTTTCCTAATCTTTCTGTTCAAGCGCCATCTAC”: 4.09 RPM ratio (pull-down/input). Next, “GATGATTGTTCTCCCAGCTGATGAATTTGTTTTGTCGAGTAAACAAATTTTCCTAATCTTTCTGTTCAAGCGCCATCTAC”: 7.57 RPM ratio (pull-down/input).

As for “GATGATTGTTCTCCCAGCTGATGAATTCTTCTGCTCGAGTAAACAAATTTTCCTAATCTTTCTGTTCAAGCGCCATCTAC”, the binding signal was 0.236 RPM ratio (pull-down/input). As for “GATGATTGTTCTCCCAGCTGATGAATTGATGACATCGAGTAAACAAATTTTCCTAATCTTTCTGTTCAAGCGCCATCTAC”, the binding signal is 1.05 RPM ratio (pull-down/input). Next, “GATGATTGTTCTCCCAGCTGATGAATTGGTATGGTCGAGTAAACAAATTTTCCTAATCTTTCTGTTCAAGCGCCATCTAC”: 1.45 RPM ratio (pull-down/input); “GATGATTGTTCTCCCAGCTGATGAATTATTCCGATCGAGTAAACAAATTTTCCTAATCTTTCTGTTCAAGCGCCATCTAC”: 0.214 RPM ratio (pull-down/input); “GATGATTGTTCTCCCAGCTGATGAATTCTGCAATTCGAGTAAACAAATTTTCCTAATCTTTCTGTTCAAGCGCCATCTAC”: 4.83 RPM ratio (pull-down/input). Next, “GATGATTGTTCTCCCAGCTGATGAATTTTGGCCTTCGAGTAAACAAATTTTCCTAATCTTTCTGTTCAAGCGCCATCTAC”: 2.06 RPM ratio (pull-down/input); “GATGATTGTTCTCCCAGCTGATGAATTTTGACCATCGAGTAAACAAATTTTCCTAATCTTTCTGTTCAAGCGCCATCTAC”: 0.551 RPM ratio (pull-down/input).

For “GATGATTGTTCTCCCAGCTGATGAATTTGCCCATTCGAGTAAACAAATTTTCCTAATCTTTCTGTTCAAGCGCCATCTAC”, the binding signal is 0.615 RPM ratio (pull-down/input). The result for “GATGATTGTTCTCCCAGCTGATGAATTCTCCCGTTCGAGTAAACAAATTTTCCTAATCTTTCTGTTCAAGCGCCATCTAC” reads 0.247 RPM ratio (pull-down/input); that for “GATGATTGTTCTCCCAGCTGATGAATTAAAGTGCTCGAGTAAACAAATTTTCCTAATCTTTCTGTTCAAGCGCCATCTAC”, 0.358 RPM ratio (pull-down/input); that for “GATGATTGTTCTCCCAGCTGATGAATTTCCACGATCGAGTAAACAAATTTTCCTAATCTTTCTGTTCAAGCGCCATCTAC”, 0.211 RPM ratio (pull-down/input). Next, “GATGATTGTTCTCCCAGCTGATGAATTGTGGAAGTCGAGTAAACAAATTTTCCTAATCTTTCTGTTCAAGCGCCATCTAC”: 0.274 RPM ratio (pull-down/input); “GATGATTGTTCTCCCAGCTGATGAATTAAAGTGTTCGAGTAAACAAATTTTCCTAATCTTTCTGTTCAAGCGCCATCTAC”: 0.592 RPM ratio (pull-down/input). The result for “GATGATTGTTCTCCCAGCTGATGAATTTATACGTTCGAGTAAACAAATTTTCCTAATCTTTCTGTTCAAGCGCCATCTAC” reads 0.886 RPM ratio (pull-down/input); that for “GATGATTGTTCTCCCAGCTGATGAATTCAGATGTTCGAGTAAACAAATTTTCCTAATCTTTCTGTTCAAGCGCCATCTAC”, 1.06 RPM ratio (pull-down/input); that for “GATGATTGTTCTCCCAGCTGATGAATTCATACTATCGAGTAAACAAATTTTCCTAATCTTTCTGTTCAAGCGCCATCTAC”, 0.534 RPM ratio (pull-down/input).

The values above are taken from paper PMC12820563, “FoxP3 forms a head-to-head dimer in vivo and stabilizes its multimerization on adjacent microsatellites”.
